# Most compounds without a hit are left out; they make up all but 2.4% or so of the library.
# D2 antagonist: antagonizes the human D2 dopamine receptor; HEK293 TREx D2 cells, calcium flux, dopamine EC80; inhibition, % at 10 µM; actives 2% (n = 340,000); AID 485344; in the data active = inhibition above about 30%; inactive = below that, where a call was filed; also: 0% is about no effect
# Target sequence (P14416 whole entry, looked up): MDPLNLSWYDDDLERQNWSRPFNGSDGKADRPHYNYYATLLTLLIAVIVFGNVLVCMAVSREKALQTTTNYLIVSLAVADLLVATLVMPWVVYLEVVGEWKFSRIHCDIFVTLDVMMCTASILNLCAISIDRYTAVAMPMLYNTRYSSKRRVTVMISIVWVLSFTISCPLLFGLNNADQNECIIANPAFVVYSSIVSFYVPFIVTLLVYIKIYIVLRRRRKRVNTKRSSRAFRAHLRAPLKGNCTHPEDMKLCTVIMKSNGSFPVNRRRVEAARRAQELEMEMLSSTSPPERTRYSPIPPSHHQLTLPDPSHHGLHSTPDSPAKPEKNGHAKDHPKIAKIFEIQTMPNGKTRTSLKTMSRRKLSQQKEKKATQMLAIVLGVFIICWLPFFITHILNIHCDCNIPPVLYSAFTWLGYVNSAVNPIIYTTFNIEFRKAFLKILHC
#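 Measurement of antagonist activity uses fluorescent calcium dye in inducible HEK293 T-REx D2 cells: 10 s baseline, compound addition with 180 s read, EC80 dopamine addition with a further 180 s read.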
# D2 PAM-1: potentiates the human D2 dopamine receptor allosterically. AID 624464. potentiation, % (concentration not given with the values). DiscoveRx D2 beta-arrestin cells, luminescence, 90 min; 100% = 57 uM dopamine signal. P14416. actives 0.23% (n = 360,000); in the data active = potentiation above about 50%; inconclusive = mostly about 30% to 49%
#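 D2 cells co-treated with compound plus 50 nM dopamine (EC20) for 90 min at 37 deg C to detect potentiation. Beta-arrestin recruitment was read as enzyme-fragment luminescence after 1 h at ambient temperature. Full response was set by 57 uM dopamine.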
# D2 ag-1: D2 dopamine receptor (human) agonism; actives 0.53% (n = 340,000); HEK293 T-REx D2 cells, calcium flux agonist mode; P14416; activation, % at 2 µM; AID 485358;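 active = activation over 3 SD above normal in the single-dose calcium agonist read, cut at about 30% in these data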; also: 0% is about no effect
#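 In this primary screen, compounds producing a positive calcium signal within 180 s of addition to tetracycline-induced, force-coupled HEK293 Trex D2 cells are flagged; cells are dye-loaded with a no-wash calcium kit beforehand.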
# D2 PAM-2: D2 dopamine receptor (human) potentiation. P14416. HEK293 T-REx D2, calcium flux, EC20 dopamine potentiation. potentiation, % at 10 µM. actives 0.34% (n = 340,000). AID 485347;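 active = potentiation over 3 SD above the plate norm, cut at about 30% in these data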; also: 0% is about no effect
#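 Potentiation of an EC20 dopamine calcium response is measured in a force-coupled, tetracycline-inducible Hek293 Trex D2 line. Compound-only kinetic reads over 180 s flag agonists before dopamine addition.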
# D2 ag-2: human D2 receptor agonism in beta-arrestin assay | P14416 | DiscoveRx PathHunter D2 beta-arrestin, luminescence, 90 min; 100% = 57 uM dopamine signal | actives 0.084% (n = 360,000) | activation, % (concentration not given with the values) | AID 624465; in the data active = activation above about 40%; inconclusive = between about 15% and that limit
#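 Agonist mode: compounds alone added to overnight-plated D2 PathHunter cells for 90 min at 37 C, with 57 uM final dopamine (EC100) defining full response. Beta-arrestin recruitment detected by chemiluminescent reagent, read after 1 h at ambient temperature.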
# D3 ag: D3 receptor agonism confirmed, beta-arrestin readout; shares compounds with D2 ag-1; DiscoveRx D3 beta-arrestin cells, luminescence, 90 min; Potency, µM (highest dose often 76.9 µM), inactives show top-dose activation, actives largely listed as activators; actives 4% (n = 2,300); AID 720506;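 also: potency is read from the fitted curve at half-maximal effect; 100% = dopamine control response; nearly all actives have a fitted effect of over 70% in size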
# D2 ag-3: counter-screen for D3 agonists: human D2 dopamine receptor agonism. shares compounds with D2 ag-1. DiscoveRx PathHunter D2 beta-arrestin, luminescence, 90 min; response scale: percent relative to full dopamine signal. Potency, µM (titrated, usually from 76.9 µM), without a hit: at the top dose activation, most hits filed as activators. actives 5.9% (n = 2,300). AID 720507; also: potency is read from the fitted curve at half-maximal effect; % of control where 0% means no effect; nearly all actives have a fitted effect of over 70% in size
# The depositor's hits bear a star; ? = inconclusive; . = no result shown. Unless noted, calls follow the shape of the dose curve; as a rule, active = well fitted activation curve with a large enough effect; inconclusive = small, poorly fitted or top-dose-only effect; inactive = flat fitted curve, though single readings scatter.
SMILES,D2 antagonist,D2 PAM-1,D2 ag-1,D2 PAM-2,D2 ag-2,D3 ag,D2 ag-3
COc1ccccc1NC(=O)c1cc([N+](=O)[O-])ccc1NCCN1C(=O)CCC1=O,-8,-5,47*,-24,-3,-6%,-9%
O=c1c2cc([N+](=O)[O-])ccc2nc(CN2CCN(c3ccccn3)CC2)n1-c1ccccc1F,-24,-3,27,-21,0,13%,8%
O=C(NCCCN1CCN(c2cccc(Cl)c2)CC1)C1CCC(=O)N1Cc1ccccc1Cl (stereo not drawn),40*,-49,50*,-23,2,6%,?
COc1ccc(NC(=O)CSC2=C(C#N)C(c3ccco3)C3=C(CCCC3=O)N2)c(OC)c1 (stereo not drawn),5,-1,0,10,0,.,.
CCCC(=O)Nc1nnc(SCC(=O)Nc2ccc(OCC)cc2)s1,.,-8,.,.,-1,.,.
CCc1ccc2c(c1)-c1ccccc1S(=O)(=O)N2CC(=O)N1CCC(C)CC1,.,.,-2,7,.,.,.
O=C(N1CCN(c2ccccc2)CC1)C12CC3CC(CC(C3)C1)C2,72*,-2,80*,-30,7,22%,21%
COc1ccc(Nc2nc(N)nc(CN3CCN(c4ccccn4)CC3)n2)cc1,73*,4,76*,-29,?,3%,?
COc1ccccc1NCc1nnc2n1CCCCC2,.,.,.,-15,.,.,.
CC(COc1ccccc1)N(CCCl)Cc1ccccc1 (stereo not drawn),61*,-16,90*,-28,4,-8%,18%
CCCNC(=O)NC(=O)CSc1nnc(-c2c[nH]c3ccccc23)o1,-25,-13,-1,-3,1,.,.
Cc1cc(C(=O)NNC(=O)CCN2CCN(c3ccccc3)CC2)c2ccccc2n1,67*,-2,72*,-24,4,16%,?
O=c1c2cc3c(cc2n(Cc2ccc(Cl)cc2)c(=O)n1Cc1nc(-c2ccccc2)no1)OCO3,.,.,0,4,.,.,.
Cn1c(C(=O)O)c(CC(=O)NCC2COc3ccccc3O2)c2ccccc21 (stereo not drawn),42*,11,0,1,-4,-9%,?
Cc1cccc(C)c1NC(=O)c1cc(S(=O)(=O)N2CCc3ccccc3C2)ccc1F,.,.,1,9,.,.,.
Cc1nn(CC(=O)Nc2cccc(C(F)(F)F)c2)c(=O)c2nn(-c3ccccc3)c(C)c12,.,.,-1,-4,.,.,.
COc1cccc(NC(=O)NNC(=O)CCc2ccc(O)c(O)c2)c1,24,-24,52*,-17,?,7.9µM*,13%
COc1ccc(-n2cc(C(=O)Nc3cc(F)ccc3F)c3ccccc3c2=O)cc1,.,.,1,-8,.,.,.
O=C(CCN1CCN(c2ccccc2F)CC1)Nc1cccc(F)c1,80*,-5,81*,-24,-4,?,?
Cc1ccc(NC(=O)CCC(=O)N2Cc3ccccc3Oc3ncccc32)cc1Cl,.,.,1,-10,.,.,.
CCCOc1ccc(CNC(=O)C2CCCN(c3nc4c(C)cc(C)cc4s3)C2)cc1 (stereo not drawn),.,.,.,8,.,.,.
C/C(CC(=O)N1CCN(C=O)CC1)=N\NC(=O)c1ccc([N+](=O)[O-])cc1,3,-2,0,3,6,.,.
COc1ccc(NC(=O)c2cc3ccccc3o2)c(OC)c1,.,.,.,-11,.,.,.
COc1ccc(/C=c2\s/c(=C/C(=O)c3ccc(C)cc3)[nH]c2=O)cc1OC,-15,-14,19,11,-1,-10%,-4%
O=C(CCN1CCN(c2ccccc2)CC1)NNC(=O)Cc1c(F)cccc1Cl,60*,-39,79*,-24,6,?,14%
COc1ccc([N+](=O)[O-])cc1NC(=O)CCN1CCN(c2ccccc2)CC1,.,6,.,.,47*,?,?

# Source: PubChem (National Center for Advancing Translational Sciences (NCATS))
